# Test results from PubChem BioAssay (EPA / NIEHS).
# Activity calls are given as the source filed them. How the source made its calls: active means hit-call score of the fitted dose curve at least 0.9, where 1 is the maximum; inactive means score below 0.9.
# Experiments:
# [1] = biological target: CCAAT/enhancer-binding protein beta (Homo sapiens) (UniProt P17676); test: ATG_C_EBP_CIS: Attagene CIS-FACTORIAL HepG2 Assay for human CCAAT/Enhancer Binding Protein (C/EBP) beta (AID 2282927); conditions: HepG2 Attagene cis-factorial transcription factor reporter; actives raise or lower the signal
# Sequence of CCAAT/enhancer-binding protein beta (Homo sapiens) (P17676 whole entry, looked up): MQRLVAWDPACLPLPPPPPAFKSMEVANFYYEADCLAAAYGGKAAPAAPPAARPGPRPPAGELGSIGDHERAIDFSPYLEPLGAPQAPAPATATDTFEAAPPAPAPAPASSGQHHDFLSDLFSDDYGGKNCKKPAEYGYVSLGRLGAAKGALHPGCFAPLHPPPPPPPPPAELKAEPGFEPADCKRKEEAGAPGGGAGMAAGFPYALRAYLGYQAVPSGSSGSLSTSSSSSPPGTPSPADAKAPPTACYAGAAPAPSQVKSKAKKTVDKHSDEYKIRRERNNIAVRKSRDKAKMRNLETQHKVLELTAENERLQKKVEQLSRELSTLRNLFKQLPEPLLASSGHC
# Procedure, shortened: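 HepG2, transient MRTU transfection, 24 h treatment. RT-PCR plus CE fluorescence; DMSO negative control, bidirectional fit.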
# [2] = ATG_CMV_CIS: Attagene CIS-FACTORIAL HepG2 Assay for human CMV (Internal Marker) (AID 2282928); conditions: HepG2 CMV promoter reporter, transcription factor profiling; actives raise or lower the signal;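 further: endpoint acts as a background internal control marker rather than a target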
# Procedure, shortened: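 After transient transfection of HepG2 with reporter transcription units driven by cis-regulatory promoters, cells receive test chemical for 24 h. Labeled reporter amplicons, digested with HpaI, are sized and quantified by capillary electrophoresis against DMSO.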
# [3] = ATG_AP_2_CIS: Attagene CIS-FACTORIAL HepG2 Assay for human Activator Protein 2 (AP-2) (AID 2282932); conditions: HepG2 AP-2 cis-reporter, Attagene transcription factor profiling; actives raise or lower the signal
# Procedure, shortened: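 Multiplexed mRNA reporter assay in HepG2: cis-regulated units report endogenous factor activity after 24 h treatment. Fluorescence from capillary electrophoresis of RT-PCR products gives the signal, with DMSO as baseline.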
# [4] = ATG_BRE_CIS: Attagene CIS-FACTORIAL HepG2 Assay for human Bone Morphogenetic Protein (BMP) Response Element (BRE) (AID 2282933); conditions: HepG2 BMP response element reporter, Attagene transcription factor profiling; actives raise or lower the signal
# Procedure, shortened: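 A HepG2 multiplex reporter system measured inducible reporter mRNA 24 h post-dosing. Detection: RT-PCR, 6-FAM primer extension, HpaI digestion, capillary electrophoresis. Activity fitted bidirectionally relative to DMSO.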
# [5] = biological target: Transcription factor E2F1 (Homo sapiens) (UniProt Q01094); test: ATG_E2F_CIS: Attagene CIS-FACTORIAL HepG2 Assay for human E2F Transcription Factor 1 (AID 2282935); conditions: HepG2 Attagene cis-reporter, E2F reporter RNA transcripts; actives raise or lower the signal
# Sequence of Transcription factor E2F1 (Homo sapiens) (Q01094 whole entry, looked up): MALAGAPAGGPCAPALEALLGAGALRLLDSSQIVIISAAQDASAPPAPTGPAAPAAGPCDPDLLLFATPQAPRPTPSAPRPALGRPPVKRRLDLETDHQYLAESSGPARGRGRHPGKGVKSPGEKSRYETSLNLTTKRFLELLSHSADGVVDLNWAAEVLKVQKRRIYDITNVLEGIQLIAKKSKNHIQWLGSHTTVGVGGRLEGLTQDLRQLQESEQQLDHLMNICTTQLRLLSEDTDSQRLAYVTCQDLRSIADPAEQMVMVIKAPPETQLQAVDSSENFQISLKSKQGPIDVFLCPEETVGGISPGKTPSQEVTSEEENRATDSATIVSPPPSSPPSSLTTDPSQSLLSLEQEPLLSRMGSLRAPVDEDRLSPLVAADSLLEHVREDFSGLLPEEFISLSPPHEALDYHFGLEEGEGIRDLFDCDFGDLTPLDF
# Procedure, shortened: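 Measures reporter transcript levels via RT-PCR with capillary electrophoresis detection in HepG2 cells harboring cis-regulated reporter units; 24 h post-dose; bidirectional curve fitting with DMSO as baseline.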
# [6] = ATG_E_Box_CIS: Attagene CIS-FACTORIAL HepG2 Assay for human Enhancer Box (E-box) (AID 2282936); conditions: HepG2 E-box cis-reporter transcription, actives raise or lower the signal
# Procedure, shortened: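 First, HepG2 cells receive multiple cis-regulated reporter constructs by transient transfection. Next, chemicals are applied for 24 h. Finally, reporter mRNA is quantified via RT-PCR and capillary electrophoresis, with DMSO as baseline.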
# [7] = ATG_M_61_CIS: Attagene CIS-FACTORIAL HepG2 Assay for M61 Transcription Factor (Internal Marker) (AID 2282937); conditions: HepG2 Attagene CIS-FACTORIAL M61 internal marker reporter; actives raise or lower the signal
# Procedure, shortened: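 Readout is reporter mRNA by RT-PCR, fluorescent primer extension and capillary electrophoresis, with gain or loss fitted relative to DMSO. Transfected HepG2 cells carrying endogenous-TF-driven cis reporters were exposed to chemicals for 24 hours.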
# [8] = ATG_EGR_CIS: Attagene CIS-FACTORIAL HepG2 Assay for human Early Growth Response 1 (EGR1) (AID 2282938); conditions: HepG2 Attagene CIS-FACTORIAL EGR reporter mRNA; actives raise or lower the signal
# Procedure, shortened: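 After 24 h compound exposure, RNA from reporter-transfected HepG2 cells was reverse-transcribed, PCR-amplified, fluorescently labelled and resolved by capillary electrophoresis. EGR1 reporter transcript changes, up or down, were fitted against DMSO, reflecting endogenous transcription-factor activity.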
# [9] = ATG_M_19_CIS: Attagene CIS-FACTORIAL HepG2 Assay for M19 Transcription Factor (Internal Marker) (AID 2282939); conditions: HepG2 Attagene CIS-FACTORIAL M19 internal marker reporter; actives raise or lower the signal
# Procedure, shortened: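 Chemical-treated HepG2 (24 h) with MRTU constructs; reporter transcripts detected by fluorescent RT-PCR fragment analysis on capillary electrophoresis. Internal background marker, DMSO as baseline.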
# [10] = ATG_FoxO_CIS: Attagene CIS-FACTORIAL HepG2 Assay for human Forkhead box O (FoxO) (AID 2282943); conditions: HepG2 Attagene cis-reporter, FoxO element, mRNA; actives raise or lower the signal
# Procedure, shortened: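 Transfected HepG2 reporter cells exposed to test chemical for 24 h; reporter RNA measured by reverse transcription, PCR and fluorescent capillary electrophoresis; curves fitted for increases and decreases against DMSO.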
# [11] = ATG_GATA_CIS: Attagene CIS-FACTORIAL HepG2 Assay for human GATA Binding Protein (AID 2282944); conditions: HepG2 GATA cis-element reporter, Attagene multiplex mRNA; actives raise or lower the signal
# Procedure, shortened: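 Transfected cis-reporter HepG2 cells were treated with chemicals for 24 hours. Total RNA was then converted to cDNA, amplified with reporter-specific primers and analysed by fluorescent capillary electrophoresis, using DMSO-treated wells as baseline.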
# [12] = ATG_GLI_CIS: Attagene CIS-FACTORIAL HepG2 Assay for human Zinc Finger Protein GLI1 (AID 2282945); conditions: HepG2, Attagene cis-factorial reporter mRNA, GLI element; actives raise or lower the signal
# Procedure, shortened: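 Transiently transfected HepG2 cells report endogenous transcription factor activity via cis-element-driven reporter units. After 24 h compound exposure, reporter mRNA was measured by RT-PCR with capillary electrophoresis; bidirectional fitting against DMSO baseline.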
# [13] = ATG_ISRE_CIS: Attagene CIS-FACTORIAL HepG2 Assay for human Interferon Regulatory Factor 1 (IRF1) binding to an Interferon-Stimulated Response Element (ISRE) (AID 2282948); conditions: HepG2 ISRE cis-reporter (Attagene), mRNA transcription readout; actives raise or lower the signal
# Procedure, shortened: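 Cell-based cis-reporter assay; HepG2; 24 h exposure; reporter mRNA by RT-PCR plus capillary electrophoresis fluorescence; activity in either direction scored relative to DMSO.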
# [14] = ATG_M_32_CIS: Attagene CIS-FACTORIAL HepG2 Assay for M32 Transcription Factor (Internal Marker) (AID 2282949); conditions: HepG2 Attagene cis-factorial M32 reporter, mRNA; actives raise or lower the signal;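 further: background control marker of the multiplexed CIS panel rather than a real target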
# Procedure, shortened: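 Following 24 h chemical exposure of HepG2 cells transiently expressing cis-promoter reporter constructs, reporter transcript levels were determined by RT-PCR with fluorescent labelling and capillary electrophoresis, then fitted bidirectionally against DMSO.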
# [15] = ATG_M_06_CIS: Attagene CIS-FACTORIAL HepG2 Assay for M06 Transcription Factor (Internal Marker) (AID 2282950); conditions: HepG2 Attagene CIS-FACTORIAL M06 internal marker reporter; actives raise or lower the signal
# Procedure, shortened: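 Cells (HepG2, transiently carrying cis-driven reporter units) receive chemical for 24 h before RNA isolation. Reporter cDNA is PCR-amplified, FAM-labelled by primer extension, HpaI-digested and sized on a capillary analyser.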
# [16] = ATG_MRE_CIS: Attagene CIS-FACTORIAL HepG2 Assay for human Metal Responsive Element (MRE) (AID 2282954); conditions: HepG2 MRE cis-reporter transcription, Attagene multiplex; actives raise or lower the signal
# Procedure, shortened: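 Fluorescent reporter fragments separated by capillary electrophoresis give mRNA induction for the MRE unit after 24 h treatment of transfected HepG2 cells. Endogenous transcription-factor activity is read; DMSO serves as negative control and baseline.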
# [17] = ATG_PXRE_CIS: Attagene CIS-FACTORIAL HepG2 Assay for human Pregnane X Receptor Element (PXRE) (AID 2282957); conditions: HepG2 Attagene CIS-FACTORIAL PXRE reporter, mRNA; actives raise or lower the signal
# Procedure, shortened: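 Cells: HepG2, transiently transfected reporter units under cis promoter control. Exposure: 24 h. Detection: reporter mRNA via RT-PCR/CE fluorescence; bidirectional fitting, DMSO-referenced.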
# [18] = ATG_Sox_CIS: Attagene CIS-FACTORIAL HepG2 Assay for human SRY-box transcription factor (SOX) (AID 2282960); conditions: HepG2 Attagene cis-factorial SOX reporter, mRNA; actives raise or lower the signal
# Procedure, shortened: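 Reporter transcripts, measured by RT-PCR and capillary electrophoresis of labelled fragments, report endogenous SOX transcription factor activity. Transiently transfected human HepG2 cells receive chemical for 24 h; changes in either direction are fitted relative to DMSO.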
# [19] = biological target: Transcription factor Sp1 (Homo sapiens) (UniProt P08047); test: ATG_Sp1_CIS: Attagene CIS-FACTORIAL HepG2 Assay for human Specificity Protein 1 (Sp1) (AID 2282961); conditions: HepG2 Sp1 cis-reporter transcription, actives raise or lower the signal
# Sequence of Transcription factor Sp1 (Homo sapiens) (P08047 whole entry, looked up): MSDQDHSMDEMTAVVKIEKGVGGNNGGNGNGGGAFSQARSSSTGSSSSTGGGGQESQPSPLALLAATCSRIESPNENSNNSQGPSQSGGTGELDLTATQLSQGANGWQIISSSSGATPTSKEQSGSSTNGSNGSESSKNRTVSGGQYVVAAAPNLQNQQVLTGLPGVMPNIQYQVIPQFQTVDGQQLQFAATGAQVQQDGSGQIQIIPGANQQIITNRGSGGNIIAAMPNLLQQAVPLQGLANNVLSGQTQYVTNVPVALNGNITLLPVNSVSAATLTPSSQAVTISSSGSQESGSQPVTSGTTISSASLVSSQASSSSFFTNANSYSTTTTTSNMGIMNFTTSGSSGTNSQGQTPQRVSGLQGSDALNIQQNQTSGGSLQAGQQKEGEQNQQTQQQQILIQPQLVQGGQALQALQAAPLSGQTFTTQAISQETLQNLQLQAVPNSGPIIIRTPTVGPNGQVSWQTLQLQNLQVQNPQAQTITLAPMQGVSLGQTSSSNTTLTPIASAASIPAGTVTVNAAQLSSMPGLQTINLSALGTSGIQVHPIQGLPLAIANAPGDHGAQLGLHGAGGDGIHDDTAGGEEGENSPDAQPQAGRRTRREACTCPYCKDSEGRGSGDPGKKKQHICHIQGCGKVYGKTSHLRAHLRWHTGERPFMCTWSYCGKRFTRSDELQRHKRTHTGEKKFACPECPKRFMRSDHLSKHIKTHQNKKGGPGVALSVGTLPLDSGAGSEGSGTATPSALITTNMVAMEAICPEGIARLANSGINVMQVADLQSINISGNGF
# Procedure, shortened: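 Read-out is reporter transcript level, measured by RT-PCR and fluorescent capillary electrophoresis after 24 h chemical treatment. System: transiently transfected HepG2 cells reporting endogenous transcription factor activity; gain or loss fitted against DMSO baseline.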
# [20] = ATG_SREBP_CIS: Attagene CIS-FACTORIAL HepG2 Assay for human Sterol Regulatory Element Binding (SREBP) (AID 2282962); conditions: HepG2 Attagene cis-factorial SREBP reporter, mRNA; actives raise or lower the signal
# Procedure, shortened: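 mRNA induction of transfected cis-promoter reporters in HepG2 cells, 24 h post-dose. Detection: RT-PCR with 6-FAM-labelled products, HpaI digest, capillary electrophoresis. DMSO served as negative control and baseline.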
smiles,measurement,setting,value
CN(C)c1ccc(C(c2ccccc2)c2ccc(N(C)C)cc2)cc1,outcome,[1],inactive
same,outcome,[2],inactive
same,outcome,[3],inactive
same,AC50,[4],100 µM (active)
same,outcome,[5],inactive
same,outcome,[6],inactive
same,outcome,[7],inactive
same,outcome,[8],inactive
same,outcome,[9],inactive
same,outcome,[10],inactive
same,outcome,[11],inactive
same,outcome,[12],inactive
same,outcome,[13],inactive
same,outcome,[14],inactive
same,outcome,[15],inactive
same,outcome,[16],inactive
same,AC50,[17],3.06 µM (active)
same,outcome,[18],inactive
same,outcome,[19],inactive
same,outcome,[20],inactive
F[B-](F)(F)F,outcome,[1],inactive
same,outcome,[2],inactive
same,outcome,[3],inactive
same,outcome,[4],inactive
same,outcome,[5],inactive
same,outcome,[6],inactive
same,outcome,[7],inactive
same,outcome,[8],inactive
same,outcome,[9],inactive
same,outcome,[10],inactive
same,outcome,[11],inactive
same,outcome,[12],inactive
same,outcome,[13],inactive
same,outcome,[14],inactive
same,outcome,[15],inactive
same,outcome,[16],inactive
same,outcome,[17],inactive
same,outcome,[18],inactive
same,outcome,[19],inactive
same,outcome,[20],inactive
C=C1CC[C@H]2C[C@@H]1C2(C)C,outcome,[1],inactive
same,outcome,[2],inactive
same,outcome,[3],inactive
same,AC50,[4],26.1 µM (active)
same,outcome,[5],inactive
same,outcome,[6],inactive
same,outcome,[7],inactive
same,outcome,[8],inactive
same,outcome,[9],inactive
same,outcome,[10],inactive
same,outcome,[11],inactive
same,outcome,[12],inactive
same,outcome,[13],inactive
same,outcome,[14],inactive
same,outcome,[15],inactive
same,outcome,[16],inactive
same,AC50,[17],11.5 µM (active)
same,outcome,[18],inactive
same,outcome,[19],inactive
same,outcome,[20],inactive
c1cc(N(CC2CO2)CC2CO2)ccc1Cc1ccc(N(CC2CO2)CC2CO2)cc1 (stereo not given),AC50,[1],99.5 µM (active)
same,AC50,[2],26.6 µM (active)
same,AC50,[3],26.3 µM (active)
same,outcome,[4],inactive
same,outcome,[5],inactive
same,AC50,[6],34.3 µM (active)
same,outcome,[7],inactive
same,AC50,[8],18.4 µM (active)
same,outcome,[9],inactive
same,outcome,[10],inactive
same,outcome,[11],inactive
same,AC50,[12],26.4 µM (active)
same,AC50,[13],21.7 µM (active)
same,outcome,[14],inactive
same,outcome,[15],inactive
same,AC50,[16],21.3 µM (active)
same,outcome,[17],inactive
same,outcome,[18],inactive
same,AC50,[19],5.73 µM (active)
same,AC50,[20],26.4 µM (active)
C[Si](C)(C)O[Si](C)(C)O[Si](C)(C)C,outcome,[1],inactive
same,outcome,[2],inactive
same,outcome,[3],inactive
same,outcome,[4],inactive
same,outcome,[5],inactive
same,outcome,[6],inactive
same,outcome,[7],inactive
same,outcome,[8],inactive
same,outcome,[9],inactive
same,outcome,[10],inactive
same,outcome,[11],inactive
same,outcome,[12],inactive
same,outcome,[13],inactive
same,outcome,[14],inactive
same,outcome,[15],inactive
same,outcome,[16],inactive
same,outcome,[17],inactive
same,outcome,[18],inactive
same,outcome,[19],inactive
same,outcome,[20],inactive
Nc1ccc(S(=O)(=O)Nc2cnc3ccccc3n2)cc1,outcome,[1],inactive
same,outcome,[2],inactive
same,outcome,[3],inactive
same,outcome,[4],inactive
same,outcome,[5],inactive
same,outcome,[6],inactive
same,outcome,[7],inactive
same,outcome,[8],inactive
same,outcome,[9],inactive
same,outcome,[10],inactive
same,outcome,[11],inactive
same,outcome,[12],inactive
same,outcome,[13],inactive
same,outcome,[14],inactive
same,outcome,[15],inactive
same,outcome,[16],inactive
same,outcome,[17],inactive
same,outcome,[18],inactive
same,outcome,[19],inactive
same,outcome,[20],inactive
COc1c2occc2cc2ccc(=O)oc12,AC50,[1],63.8 µM (active)
same,AC50,[2],59.2 µM (active)
same,outcome,[3],inactive
same,outcome,[4],inactive
same,outcome,[5],inactive
same,outcome,[6],inactive
same,outcome,[7],inactive
same,outcome,[8],inactive
same,outcome,[9],inactive
same,outcome,[10],inactive
same,outcome,[11],inactive
same,outcome,[12],inactive
same,outcome,[13],inactive
same,outcome,[14],inactive
same,outcome,[15],inactive
same,outcome,[16],inactive
same,AC50,[17],27.3 µM (active)
same,outcome,[18],inactive
same,outcome,[19],inactive
same,outcome,[20],inactive
